ALOX12 inh = blocks human arachidonate 12S-lipoxygenase. purified 12hLO, xylenol orange hydroperoxide absorbance. P18054. Potency, µM (series often up to 108 µM), usual class: inhibitors. hit rate 1.1% among 580,000
Target sequence (P18054 whole entry, looked up): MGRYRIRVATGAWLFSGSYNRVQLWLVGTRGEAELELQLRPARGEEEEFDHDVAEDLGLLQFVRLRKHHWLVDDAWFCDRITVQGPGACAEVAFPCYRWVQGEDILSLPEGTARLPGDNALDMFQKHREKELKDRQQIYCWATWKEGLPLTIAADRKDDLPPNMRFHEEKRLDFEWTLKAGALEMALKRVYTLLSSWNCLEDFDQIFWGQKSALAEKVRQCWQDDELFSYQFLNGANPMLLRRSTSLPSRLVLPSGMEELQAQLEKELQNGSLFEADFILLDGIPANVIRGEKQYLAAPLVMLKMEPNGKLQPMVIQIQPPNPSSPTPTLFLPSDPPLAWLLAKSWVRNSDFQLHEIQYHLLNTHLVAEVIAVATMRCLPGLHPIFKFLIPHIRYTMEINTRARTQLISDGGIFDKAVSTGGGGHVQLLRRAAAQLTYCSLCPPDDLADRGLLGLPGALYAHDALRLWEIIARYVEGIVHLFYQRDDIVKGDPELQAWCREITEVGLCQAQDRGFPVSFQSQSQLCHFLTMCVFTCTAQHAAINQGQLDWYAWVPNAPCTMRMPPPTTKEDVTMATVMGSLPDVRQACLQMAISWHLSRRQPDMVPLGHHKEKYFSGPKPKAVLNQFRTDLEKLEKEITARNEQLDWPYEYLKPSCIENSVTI
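Hydroperoxide product was detected by ferrous iron/xylenol orange as the 573 to 405 nm absorbance ratio. Arachidonic acid at 40 uM (final) was turned over for 30 min at room temperature by 150 nM human 12hLO, pH 7.0 Hepes buffer, after 15 min compound preincubation.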
DT40 TDP1 CPT = DT40-hTDP1 cell growth loss with CPT. hit rate 12% among 420,000. chicken DT40 Tdp1-/-;hTDP1 cells + 20 nM CPT, ATP luminescence, 48 h. Potency, µM (series often up to 46.2 µM), actives largely listed as inhibitors; further: nearly all actives have a fitted effect of over 55% in size
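Chicken DT40 Tdp1-/- cells stably complemented with human TDP1 were seeded at 400 cells/well in medium containing 20 nM camptothecin, exposed to pin-transferred compounds, and grown at 37 °C for at least 48 hr. Viability was read as ATP luminescence.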
HT1080-NT tox = kills 2HG-producing HT-1080-NT fibrosarcoma cells; HT-1080-NT fibrosarcoma viability, CellTiter-Glo ATP luminescence, 48 h; Potency, µM (doses to about 46.1 µM), hits mostly cytotoxic; hit rate 1.6% among 360,000;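 further: NT is the 2HG producing partner of a matched IDH1 knockdown line; nearly all actives have a fitted effect of over 55% in size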
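A 48-hour cytotoxicity screen used HT-1080-NT cells plated 2 hours before compound delivery. ATP-based CellTiter-Glo luminescence measured viability, normalized to DMSO and no-cell controls.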
DT40 TDP1 no CPT = qHTS for Inhibitors of human tyrosyl-DNA phosphodiesterase 1 (TDP1): qHTS in cells in absence of CPT; DT40 Tdp1-/- hTDP1 cells, no CPT, ATP luminescence, 48 h; hit rate 15% among 420,000; Potency, µM (top dose mostly 46.2 µM), actives largely listed as inhibitors; further: nearly all actives have a fitted effect of over 55% in size
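Chicken DT40 Tdp1-/- cells stably complemented with human TDP1 were seeded at 400 cells/well with DMSO in place of 20 nM camptothecin. After compound pinning, cells grew at least 48 hr at 37 °C; viability read by CellTiter-Glo luminescence.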
IL-1B inflam inh = blocks inflammasome-driven IL-1 beta release; THP-1 LPS/ATP IL-1B secretion, AlphaLISA, 16 h; hits give low values; activity change, % at 57.5 µM; hit rate 4.7% among 360,000; AID 743279; in the data active means activity change below about -50%; inconclusive means mostly about -30% to -49%
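THP-1 cells pretreated 1 hr with compounds (up to 57.5 uM final), then stimulated with LPS (250 ng/mL final) plus ATP (1.25 mM final); secreted IL-1B measured by AlphaLISA after 16 hr, decreased signal indicating inhibition.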
HT1080 IDH1KD tx = kills HT-1080 cells with IDH1 knockdown | HT-1080 IDH1 knockdown viability, ATP luminescence, 48 h | Potency, µM (doses to about 46.1 µM), most hits filed as cytotoxic | hit rate 2% among 360,000 | AID 686971
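Knockdown cells (IDH1KD HT-1080) received compounds 2 h after plating at 750 cells/well and were kept 48 h at 37 °C in 5% FBS RPMI. A CellTiter-Glo luminescence read gave % activity for curve fitting.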
Numbers stand for hits; 0 = inactive; ? = inconclusive; - = no result given; [ ] = another dose, or the depositor's remark. Shown is part of a subset that was picked to be rich in hits. Unless noted, the call rests on the fitted dose curve; in most records, active means well fitted curve in the direction sought with a large enough effect; inconclusive means small, poorly fitted or top-dose-only effect, or another doubt; inactive means no such curve, though single readings can be large; an effect the other way counts as inactive or inconclusive.

SMILES	ALOX12 inh	DT40 TDP1 CPT	HT1080-NT tox	DT40 TDP1 no CPT	IL-1B inflam inh	HT1080 IDH1KD tx
Cc1cc(C)cc(OCCCOc2cccc3cccnc23)c1	0	29µM	?	16µM	0	?
COc1cc(CNCCc2ccc(S(N)(=O)=O)cc2)ccc1OCc1ccc(Cl)cc1	40µM	23µM	0[9.24 µM]	?	-78	13µM
COc1ccc(N(CC(=O)NC2CCCC2)C(=O)Cn2nnc(-c3ccc(F)cc3)n2)cc1	0	0	0	0	0	0
O=C(c1ccc2c(Cl)c3c(nc2c1)CCCC3)N1CCN(c2ccc(F)cc2)CC1	0	20.6µM	0	18.4µM	0	0
CC(=O)Nc1cc(Br)ccc1O	0	0	0	0	0	0
Cc1cc(F)ccc1S(=O)(=O)N1CCCCC1CCNC(=O)C(=O)NCc1ccccn1 (stereo unspecified)	0	?	0	16µM	0	0
Cc1ccc(N(CC(O)CN2CCCC2)S(=O)(=O)c2ccc(C)cc2)cc1 (stereo unspecified)	0	0	0	0	0	0
COc1ccc(C(=O)N2CC(c3nc(CCN(C)C(=O)C4CC4)no3)C2)c(OC)n1	0	-	-	-	-	-
COc1ccc(S(=O)(=O)NCCc2csc(-c3ccc(F)cc3)n2)cc1F	0	23.1µM	-	25.9µM	-	-
CC(C)c1ccc(/C=N/NC(=O)c2nnn(-c3nonc3N)c2CSC2=NCCS2)cc1	0	?	0	21µM	-87	?
COc1cccc(N2CCN(C(=O)c3cc(C)oc3C)CC2)c1	0	11.6µM	?	13µM	0	?
Cc1ccc(S(=O)(=O)NCCCN2CCCC2)cc1	0	0	0	0	0	0
CCOC(=O)c1c(-c2ccc(OC)cc2)nc2nonc2c1N	0	?	0	2.6µM	0	0
C[C@H]1CN([C@@H](C)CO)C(=O)c2cc(C#Cc3cccnc3)cnc2O[C@H]1CN(C)Cc1ccc(F)cc1	0	?	0	?	0	0
COc1cc(CCNC(C)=O)c(C(=O)/C=C/c2cccc(OC)c2OC)cc1OC	0	0[9.04 µM]	-	0[9.04 µM]	-	-
Cc1ccc(NC(=O)CC2CC3CCC2C3)c(Br)c1 (stereo unspecified)	0	-	-	-	-	-
CC1(C)c2ccccc2N2CC(=O)NC21/C=C/c1ccco1 (stereo unspecified)	?	?	0	23.1µM	0	0
CCCCCC1=CCC/C1=N\NC(=O)c1ccco1	0	-	-	-	-	-
O=C(NC1CC1)[C@@H]1C[C@H](Oc2cccnc2)CN1C(=O)Cc1cccc(F)c1	0	-	-	-	-	-
CC(C)C(C)(C#N)NC(=O)CN(C)Cc1ccccc1 (stereo unspecified)	0	-	-	-	-	-
COCCn1ncc(N2CCCC(CC(=O)Nc3ccccc3OC)C2)cc1=O (stereo unspecified)	0	-	-	-	-	-
Cc1ccc(NC(=O)C2CCCN(c3cnn(Cc4ccccc4)c(=O)c3)C2)c(C)c1 (stereo unspecified)	0	-	-	-	-	-
CCN(Cc1ccc(C#CCCO)cc1)CC1CCCN(CCc2cccc(OC)c2)C1 (stereo unspecified)	0	?	0	20.6µM	0	0
Brc1ccccc1OCCOc1cccc2cccnc12	0	0	0	0	0	0
CC1(c2ccc(Cl)cc2)CC(C)(C)N(C(=O)c2cccc(F)c2)c2ccccc21 (stereo unspecified)	?	?	-	18µM	-	-
SMILES	ALOX12 inh	DT40 TDP1 CPT	HT1080-NT tox	DT40 TDP1 no CPT	IL-1B inflam inh	HT1080 IDH1KD tx
CC(C)(CNc1ccc(S(=O)(=O)C(F)(F)F)cc1[N+](=O)[O-])N1CCOCC1	0	?	0	?	-53	0
CC1CCCCN1c1ncnc(N)c1[N+](=O)[O-] (stereo unspecified)	0	?	0	?	-78	0
COC(=O)/C(=C\c1ccc([N+](=O)[O-])o1)NC(=O)c1ccccc1	?	14µM	?	11µM	0	0
COc1cccc(NC(=O)CN(C)C(=O)c2ccc(-c3ccccc3Cl)o2)c1	?	?	0	?	0	0
N#C/C(=C\c1ccc(O)c(O)c1)C(=O)N1CCCC1	?	?	?	13µM	0	0
CC(=C\c1ccccc1)/C=C1/SC(=S)N(CC(=O)O)C1=O	-	0	-	0	-	-
Cc1ccc(-n2c(SCC(=O)NCc3ccccc3)nc3n[nH]c(C)c3c2=N)cc1Cl	0	4.1µM	-	2.3µM	-	-

Bioassay records deposited in PubChem by National Center for Advancing Translational Sciences (NCATS).
